GPR151 activ: activates the human receptor GPR151 | Q8TDV0 | PathHunter beta-arrestin GPR151 cells, luminescence | activation, % at 11.2 µM | hit rate 1% among 650,000; in the data active = activation above about 4.9%;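 also: 0% = median of compound wells and 100% = cells with positive control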
Target sequence (Q8TDV0 whole entry, looked up): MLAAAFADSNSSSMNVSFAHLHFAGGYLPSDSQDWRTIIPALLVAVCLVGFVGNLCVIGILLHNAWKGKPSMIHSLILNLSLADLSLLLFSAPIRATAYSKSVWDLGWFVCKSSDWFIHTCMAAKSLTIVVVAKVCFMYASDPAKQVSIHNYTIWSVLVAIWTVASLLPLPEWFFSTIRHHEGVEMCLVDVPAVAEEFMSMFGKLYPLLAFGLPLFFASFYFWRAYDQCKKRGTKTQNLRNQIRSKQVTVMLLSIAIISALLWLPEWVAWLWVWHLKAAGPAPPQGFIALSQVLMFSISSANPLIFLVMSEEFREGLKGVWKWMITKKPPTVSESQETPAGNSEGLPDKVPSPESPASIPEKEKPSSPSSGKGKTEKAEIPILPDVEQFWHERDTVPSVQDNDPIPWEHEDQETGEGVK
FBW7 act: activators of human E3 ligase FBW7 | AlphaScreen FBW7–phospho-cyclin E peptide binding, activator screen | normalized activity (activation), % at 26.1 µM | hit rate 0.13% among 650,000; in the data active = normalized activity above about 1.9%;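 also: purified mutant Fbw7 with reduced substrate affinity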
TEAD-YAP block: TEAD-YAP interaction inhibition; HEK-TIYL cells, TEAD-Gal4/YAP UAS-luciferase luminescence; inhibition, % at 9.12 µM; hit rate 1.4% among 640,000; in the data active = inhibition above about 32%;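 also: 0% = median of test compound wells and 100% = reference inhibitor wells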
MITF inh: blocks human microphthalmia-associated transcription factor. O75030. AlphaScreen MITF homodimerization, bead proximity signal. inhibition, % at 2.6 µM. hit rate 0.91% among 650,000. AID 1259374; in the data active = inhibition above about 50%;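 also: 0% = vehicle wells with protein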
GPR151 confirm: human GPR151 activation, confirmation screen; shares compounds with GPR151 activ; GPR151 PathHunter beta-arrestin cells, luminescence, 90 min; % of EA-reagent control over plate median; 6,700 tested, under 10 active; AID 1508609; activation, % at 11.2 µM;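 active = mean percent activation across replicates above the confirmation screen cutoff of 4.91%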
GPR119 counter: activates human GPR119 in a GPR151 counter-screen | shares compounds with GPR151 activ | GPR119 PathHunter beta-arrestin cells, luminescence, 90 min; 0 = compound-well median, 100 = enzyme-acceptor control | activation, % at 11.2 µM | hit rate 0.3% among 6,700 | AID 1508611;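 active = mean percent activation in the counterscreen above 29.09%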;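 also: counterscreen on off-target GPR119 to flag nonselective hits from the GPR151 activator screen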
An asterisk follows results filed as active; . = not tested or not shown; ! = repeats disagree. Sampled rows, rich in hits. Any-hit rate of the full collection: about 3.5%.

SMILES | GPR151 activ | FBW7 act | TEAD-YAP block | MITF inh | GPR151 confirm | GPR119 counter
COc1ccc(S(=O)(=O)N2CCN(C3CCCCCCC3)CC2)cc1 | 0.0 | 0.1 | 1.0 | 31.5 | . | .
CC(C)(C)NC(=O)C1CCN(Cc2ccc(Cl)cc2)CC1 | -0.9 | 0.2 | 1.2 | 28.2 | . | .
CC1(C)Oc2ccc(C(=O)N3CCCC3)cc2N(CC(=O)NCc2ccccc2)C1=O | 6.1* | 0.0 | -2.2 | 7.8 | 1.7 | 7.7
COc1ccc(/C=C2\C(=O)NC(=O)N(c3ccc(Br)cc3)C2=O)c(OC)c1 | 7.3* | -0.1 | -6.2 | -2.4 | -0.2 | 3.7
O=C(Nc1ccccc1C(=O)O)c1ccc(N2C(=O)C3C4C=CC(C4)C3C2=O)cc1 (centres undefined) | -0.4 | 0.2 | 13.5 | 6.1 | . | .
CCCCCCSc1nc2sc3c(c2c(=O)n1-c1ccc(C)cc1)CC(C)(C)OC3 | 0.6 | 0.1 | 1.4 | 10.4 | . | .
N#CC1=C(N)Oc2cc(O)ccc2C1C1CC=CCC1 (centres undefined) | 5.4* | 0.0 | 12.9 | 6.7 | -0.2 | 2.0
Nc1ccc2nc(-c3ccc(N=Cc4cc([N+](=O)[O-])cc([N+](=O)[O-])c4O)cc3)[nH]c2c1 | 7.0* | -0.1 | 1.6 | 1.5 | -0.1 | 3.2
Nc1cccc(-c2nc3cc(N)ccc3o2)c1 | -4.0 | -0.1 | -34.4 | -1.0 | . | .
O=c1c2nnn(Cc3ccccc3F)c2ncn1Cc1ccc(F)cc1 | -0.3 | 0.7 | -0.8 | 6.1 | . | .
O=c1oc2c(Cl)cc(Cl)cc2cc1-c1nc(-c2ccc3oc4ccccc4c3c2)cs1 | 0.4 | 0.5 | 8.4 | 16.9 | . | .
CC(=O)Nc1ccc(NC(=O)CSc2nnc(-c3ccncc3)n2N)cc1 | 5.5* | 0.3 | 2.7 | 15.8 | -0.6 | 5.9
COc1ccccc1NC(=O)C1OC2OC(C)(C)OC2C2OC(C)(C)OC12 (centres undefined) | -0.8 | -0.1 | -3.0 | -5.2 | . | .
O=C(CSc1nnc(-c2ccc(Br)cc2)o1)NC1CCCC1 | 8.1* | 0.1 | 3.2 | 3.7 | 0.5 | 1.0
O=C(NC(c1ccc(F)cc1)c1ccccn1)C1CCN(C(=O)N2CCOCC2)CC1 (centres undefined) | -0.9 | -0.2 | 1.7 | -6.6 | . | .
CC1=C(C#N)c2nc(N)c(C#N)c(C)c2/C1=C\c1cccs1 | 5.4* | 0.0 | -6.6 | -1.9 | 0.8 | -0.7
CCOc1ccc(CCNS(=O)(=O)c2c(C)n[nH]c2C)cc1OCC | 5.6* | 0.2 | 5.8 | 5.4 | 0.5 | 7.6
C1=CCC(CN2CCN(C3CCCC3)CC2)CC1 (centres undefined) | 5.1* | 0.0 | -5.8 | 32.8 | 0.8 | 13.2
O=C(c1ccco1)N1C2CCC1CC(c1ccc(F)cc1)C2 (centres undefined) | 8.6* | 0.1 | -6.2 | -5.6 | -0.1 | 1.8
COc1ccccc1C(=O)NCCn1cc(SCC(=O)Nc2cccc(C)c2C)c2ccccc21 | 0.3 | 0.0 | 23.4 | 15.3 | . | .
Cc1ccc(N2CCN(C(=O)c3cc4cc(Br)ccc4oc3=O)CC2)cc1C | -0.6 | -0.1 | -1.3 | 7.3 | . | .
COc1ccc(C(=O)Nn2c(-c3cccc(C)c3)nc3ccccc3c2=O)cc1[N+](=O)[O-] | -0.7 | 0.0 | 11.6 | -2.7 | . | .
CC(C)(C)c1ccc2c(c1)N(CC(=O)NC1CCCCCC1)C(=O)CO2 | 5.5* | -0.1 | -9.0 | 7.4 | 1.3 | 1.6
CC12CCC(=O)N1c1ccccc1C(=O)N2c1ccc(F)cc1 (centres undefined) | -0.8 | -0.1 | 5.8 | -10.9 | . | .
CN(C)c1cccc(Nc2nc(NCCO)c3ncn(-c4ccsc4)c3n2)c1 | -1.9 | 0.1 | 8.4 | 17.4 | . | .
SMILES | GPR151 activ | FBW7 act | TEAD-YAP block | MITF inh | GPR151 confirm | GPR119 counter
Cc1nc2ccccc2n1Cc1ccc(C(=O)NCc2ccc(Cl)cc2)o1 | -0.6 | 0.7 | -3.7 | 2.2 | . | .
C=CCNC(=O)c1cc(-c2ccc3c(c2)OCO3)on1 | -0.9 | -0.1 | -16.0 | -0.3 | . | .
CCNCc1cc(Br)ccc1OC | 1.3 | 0.3 | 8.5 | 14.4 | . | .
O=C(NCCc1ccc(F)cc1)c1ccc([N+](=O)[O-])cc1Cl | 11.2* | 0.0 | -83.5 | 11.4 | -0.1 | 7.5
CCc1ccc(CN2CCN(S(C)(=O)=O)CC2)cc1 | 0.7 | 0.1 | 15.9 | 41.1 | . | .
CCC(C)(C)c1ccc(OCCOCCn2cc([N+](=O)[O-])nc2C)c(C(C)(C)CC)c1 | 5.6* | 0.0 | 1.4 | -9.4 | 0.3 | 5.6
O=C(c1ccccc1NS(=O)(=O)c1ccc(Br)s1)N1CCCC1 | 5.0* | 0.0 | 2.3 | 14.8 | -1.2 | -7.2
CCOC(=O)c1c(NC(=O)c2cc3cc(OC)ccc3oc2=O)sc2c1CCCC2 | -1.3 | -0.1 | 2.2 | 3.9 | . | .
Cc1cccc(NC(=O)CSc2nnc(NC(=O)COc3ccc(Cl)cc3)s2)c1 | 6.5* | -0.1 | -6.0 | 0.9 | -0.6 | -4.9
CCOc1ccccc1N1CCN(Cc2cc(OC)c(O)c(OC)c2)CC1 | 1.1 | 0.1 | -2.2 | 26.7 | . | .
COc1ccc(CCNC(=O)COc2ccc(C(C)C)cc2)cc1 | 6.7* | -0.1 | 3.0 | -6.1 | -0.5 | -11.8
C/C=C(\C)CN1CCc2nnc(CNC(=O)CCc3cccnc3)n2CC1 | 15.3* | 0.1 | 4.8 | 8.8 | -0.4 | -3.5
COCc1nnn(-c2nonc2N)c1C(=O)NNC(=O)c1ccccc1Br | 10.0* | 0.2 | 9.4 | 6.1 | 1.0 | 8.4
Clc1ccccc1N1N=C(/C=C/c2cccs2)CC1c1cccs1 (centres undefined) | -0.7 | 0.8 | -9.0 | -71.6 | . | .
COc1ccc(CN2CCN(C(=O)c3cccc4ccccc34)CC2)cc1OC | 0.7 | -0.1 | -1.7 | 44.3 | . | .
CSc1ccc(CN2CCN(S(=O)(=O)c3ccc4ccccc4c3)CC2)cc1 | 0.8 | 0.0 | 0.9 | 1.1 | . | .
CCSc1nnc(NC(=O)COc2ccc(Cl)cc2Cl)s1 | 7.2* | -0.1 | 3.1 | -7.7 | 0.9 | 4.1
Cc1cc(N2C(=O)NC(=O)/C(=C\c3ccccc3OCC#N)C2=O)ccc1Br | 5.6* | 0.2 | -0.1 | -6.9 | 1.2 | 18.7
O=C(COc1ccc(F)cc1)Nc1ccc(Cl)cn1 | 18.5* | -0.2 | -32.7 | 0.1 | -0.5 | -8.1
N#CC1=C(SCC(=O)Nc2ccccc2)NC(=O)CC1c1ccc(O)cc1 (centres undefined) | 1.3 | 0.8 | 31.3 | 19.4 | . | .
COc1ccc(OC)c(N=c2ssnc2Cl)c1 | 6.0* | -0.3 | -2.8 | 8.0 | -0.4 | -4.7
CCOc1ccc2[nH]c(C)c(CN(C)C)c(=O)c2c1 | 6.8* | -0.1 | -4.1 | -1.3 | 0.3 | 4.1
Cc1cccc(C2N(Cc3ccccc3)CCCN2Cc2ccccc2)n1 | 5.4* | -0.2 | -6.4 | 3.8 | 0.5 | -3.5
Cc1ccc(C#N)c(SCC(=O)c2ccccc2)n1 | -0.3 | 0.0 | -36.5 | -6.0 | . | .
CC12CCC(C(=O)Nc3cc4c(cc3[N+](=O)[O-])OCO4)(OC1=O)C2(C)C (centres undefined) | 0.8 | -0.1 | -5.9 | -0.1 | . | .
CCOCCCNCc1ccccc1F | 5.2* | 0.0 | -4.0 | 37.7 | -0.1 | 3.5
CCCN1C(=O)/C(=C/c2ccc(O)c(OC)c2)SC1=S | 5.1* | -0.3 | -4.4 | 8.9 | 1.1 | 9.5
O=C(O)c1ccccc1SC1CC(=O)N(c2ccc(F)cc2)C1=O (centres undefined) | -0.5 | 0.3 | 1.2 | 7.7 | . | .
Cc1ccc(CN2CCc3nnc(CNC(=O)c4ccccc4)n3CC2)cc1 | 6.0* | 0.2 | 5.1 | 5.8 | -0.3 | 5.5

Source: PubChem BioAssay
